From PubChem BioAssay
An excerpt weighted towards active compounds, which were near 4% of everything screened.
CSC inhib: cancer stem cell viability inhibitors, primary screen, luminescence; cancer stem cell-like cells viability; inhibition, % at 7.5 µM; hit rate 1.1% among 300,000; AID 2717, 2010; in the data active = inhibition above about 75%; inconclusive = no clear call, values can overlap the other calls; tested in HMLE shEcad cells
Shn3 inh set2: reduction of Shn3 3'UTR firefly luciferase signal, primary screen, Schnurri-3 inhibitor project, cell-based, Clone20 osteoblasts, set 2; Clone20 osteoblast Shn3 3'UTR firefly luciferase, 24 h; inhibition, % at 12.5 µM; hit rate 0.52% among 360,000;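 active = mean inhibition of at least 75% with every replicate also reaching 75%; inconclusive = mean inhibition at least 75% but some replicate below; inactive = mean inhibition below 75%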;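 also: 0% = median of neutral control wells and 100% = pilot-screen positive control compound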
PAX8 inh HTS: inhibitors of PAX8-driven TPO luciferase reporter, primary screen, RMG-I cells, single concentration; AID 652154, 2013; hit rate 1.2% among 360,000; inhibition, % at 12.6 µM; SteadyGlo, 24 h;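 active = mean replicate inhibition at least 60% with every replicate also reaching 60%; inconclusive = only one of the two criteria is met; inactive = mean below 60% and not all replicates reaching 60%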;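 also: luciferase light reporting Pax8 driven TPO promoter activity; plate controls were median of neutral control wells for no effect and mitoxantrone controls for full effect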
Gli-Sufu block: Gli-Sufu pathway antagonists, primary screen, luciferase luminescence, Sufu-KO-LIGHT cells, uHTS; Sufu-KO-LIGHT fibroblasts, Gli luciferase reporter luminescence; inhibition, % at 5 µM; hit rate 0.74% among 340,000; AID 588413, 2011;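 active = inhibition above about 55%, limit read from the data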;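 also: 0% = DMSO-treated cells and 100% = wells with medium but no cells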
Mdm2-MdmX inh: inhibitors of human Mdm2-MdmX association, primary screen, cell-based, luminescence, split luciferase, SaOS-2, uHTS; Protein Mdm4 (Homo sapiens) + E3 ubiquitin-protein ligase Mdm2 (Homo sapiens), …; SaOS-2 split-luciferase Mdm2/MdmX complementation; inhibition, % at 8 µM; hit rate 3% among 330,000;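 active = inhibition of at least 50% at 8 µM in the primary screen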
Target sequence (O15151 whole entry, looked up): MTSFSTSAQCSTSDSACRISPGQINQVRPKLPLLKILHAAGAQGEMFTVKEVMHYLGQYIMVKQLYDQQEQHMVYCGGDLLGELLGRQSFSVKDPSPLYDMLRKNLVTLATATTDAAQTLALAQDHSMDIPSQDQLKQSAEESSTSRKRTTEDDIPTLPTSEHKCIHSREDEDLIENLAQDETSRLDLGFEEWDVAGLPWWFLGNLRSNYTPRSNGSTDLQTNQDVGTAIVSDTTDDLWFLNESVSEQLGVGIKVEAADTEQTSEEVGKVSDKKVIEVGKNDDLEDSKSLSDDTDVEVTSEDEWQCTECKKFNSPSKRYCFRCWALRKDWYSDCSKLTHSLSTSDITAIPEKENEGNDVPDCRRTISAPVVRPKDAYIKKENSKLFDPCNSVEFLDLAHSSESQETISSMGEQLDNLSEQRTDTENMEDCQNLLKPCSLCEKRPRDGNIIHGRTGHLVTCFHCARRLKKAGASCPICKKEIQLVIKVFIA
Target sequence (Q00987 whole entry, looked up): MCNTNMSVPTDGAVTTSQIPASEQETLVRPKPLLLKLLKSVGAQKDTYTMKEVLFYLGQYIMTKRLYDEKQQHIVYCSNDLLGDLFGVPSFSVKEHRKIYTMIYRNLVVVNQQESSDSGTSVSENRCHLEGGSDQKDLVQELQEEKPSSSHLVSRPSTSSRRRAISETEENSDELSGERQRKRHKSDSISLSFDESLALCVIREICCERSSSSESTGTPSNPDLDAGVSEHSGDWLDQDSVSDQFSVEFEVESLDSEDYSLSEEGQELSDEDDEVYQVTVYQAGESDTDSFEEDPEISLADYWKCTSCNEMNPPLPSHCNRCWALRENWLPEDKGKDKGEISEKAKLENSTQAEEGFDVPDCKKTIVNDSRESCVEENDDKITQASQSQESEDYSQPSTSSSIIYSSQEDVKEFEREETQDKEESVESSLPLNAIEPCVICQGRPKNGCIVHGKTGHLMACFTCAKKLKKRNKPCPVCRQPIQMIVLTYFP
Beta apoptosis: inhibitors of cytokine-induced beta cell apoptosis, primary screen, luminescence; hit rate 0.8% among 300,000; protection from apoptosis, % (no concentration beside the values); AID 435005, 2010; INS-1E cytokine-induced death, ATP luminescence, 48 h; percent of positive-control rescue, neutral wells zero;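 active = Every replicate reaches about 75%, or at least half do and their mean reaches it too, limit read from the data; inconclusive = At least half of replicates reach the limit but their mean does not; inactive = Under half of replicates reach the limit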;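 also: 0% = cytokine-treated negative control wells and 100% = positive control rescue; higher means more ATP so stronger rescue from cytokine killing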
Mdm2-MdmX conf: Mdm2-MdmX complex disruptors, retested hits, confirmation, luminescence, single concentration. inhibition, % at 8 µM. Mdm2-MdmX binding, luminescent assay. hit rate 55% among 10,000. shares compounds with Mdm2-MdmX inh; in the data active = inhibition above about 40%
Full FLuc ctr: full-length luciferase signal inhibition, confirmation, counter-screen for Mdm2/MdmX interaction inhibitor project, cell-based, single concentration, SaOS-2; SaOS-2 full-length luciferase counterscreen, luminescence; inhibition, % at 8 µM; shares compounds with Mdm2-MdmX inh; hit rate 77% among 6,200; AID 504607, 2011;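 active = mean inhibition at 8 µM reaching about 37%, which flags the compound as non-specific, limit read from the data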;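 also: p53-null SaOS-2 cells with luciferase driven by a doxycycline-inducible promoter; compound on cells about two nights before reading with doxycycline added after day one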
* marks the source's active call; other numbers are inactive results; ? = inconclusive; . = not tested or not shown.

SMILES	CSC inhib	Shn3 inh set2	PAX8 inh HTS	Gli-Sufu block	Mdm2-MdmX inh	Beta apoptosis	Mdm2-MdmX conf	others
O=C1Nc2cccnc2N(C(=O)CCl)c2ccccc21	-3	18	?	-1	68*	-15	50*	Full FLuc ctr=31
COc1cccc(C2C3=C(N=C4SCC(=O)N42)c2ccccc2CC3)c1OC (stereo unspecified)	2	-9	.	-2	13	9	.
CCCc1ccc(C(=O)NNC(=O)c2ccc(Cl)cc2)cc1	-5	-23	.	1	1	3	.
CC(=O)c1cccc(Nc2ncnc3ccc(Br)cc23)c1	-2	1	14	-10	67*	8	47*	Full FLuc ctr=38*
CCOC(=O)/C(=C\c1cccnc1)C(=O)c1cc(C(C)=O)c(Nc2ccccc2)s1	97*	98*	.	60*	97*	105*	99*	Full FLuc ctr=52*
CCC(C)Nc1nc(N)c([N+](=O)[O-])c(Nc2cc(OC)ccc2OC)n1 (stereo unspecified)	63	5	24	-11	69*	1	19
Oc1ccccc1/C=N/Nc1ccccc1	69	-54	-70	1	-29	3	.
CN(C)CCNc1nc2sc3c(c2c(=O)n1CCc1ccccc1)CCCCC3	106*	-21	-12	20	76*	7	26
COCCn1c(SCC(=O)N2CCc3ccccc3C2)nc2cc(Cl)ccc2c1=O	-8	49	.	14	27	-11	.
C/C=C/c1ccc([C@@H]2[C@@H](C#N)N(c3ncc(CC)s3)[C@@H]2CO)cc1	.	.	9	.	.	.	.
C=CCn1c(=O)c(C(=O)Nc2ccc(C)cn2)c(O)c2ccccc21	-8	-6	-12	10	12	46	.
C[C@H]1CCCCO[C@@H](CN(C)C(=O)c2ccccc2)[C@@H](C)CN([C@@H](C)CO)C(=O)c2cc(NC(=O)CCC(F)(F)F)ccc2O1	.	.	-44	.	.	.	.
COc1cccc(OC)c1OCc1cc(C2C3CCCC=C3C(C#N)=C(N)C2(C#N)C#N)c(C)cc1C (stereo unspecified)	3	-17	.	3	51*	-8	1
O=c1cc(Nc2ccc3c(c2)OCCO3)[nH]c(=O)n1-c1ccc(Br)cc1	.	5	.	-5	55*	.	6
Cc1ccc(S(=O)(=O)Nc2ccc3c(c2)C(=O)N([C@@H](C)CO)C[C@H](C)[C@@H](CN(C)S(=O)(=O)c2ccc(F)cc2)OCCCC[C@@H](C)O3)cc1	.	.	20	.	.	.	.
CCn1c2c(c(=N)c3c1CCC3)CCCC2	-10	-38	14	4	38	13	.
Cc1noc(C)c1NC(=O)N(C)C[C@@H]1Oc2ccc(NC(=O)Nc3cccc4ccccc34)cc2CC(=O)N([C@@H](C)CO)C[C@@H]1C	.	.	23	.	.	.	.
COc1ccccc1CN1C[C@@H](C)[C@@H](OC)CN(C)C(=O)c2cc(NC(C)=O)ccc2OC[C@@H]1C	.	.	-15	.	.	.	.
O=C(CCCN1C(=O)S/C(=C\C=C\c2ccccc2)C1=O)Nc1ccc(O)cc1	-2	-9	5	31	53*	-1	-1
COc1ccccc1-c1sc2ccccc2c1-c1ccc(OCCN2CCCCC2)cc1	.	55	.	-5	67*	.	44*	Full FLuc ctr=55*
CN1CCN(c2ccc(NC(=O)c3ccc(-c4ccc(Cl)cc4)o3)cc2)CC1	105*	8	-15	15	100*	26	48*	Full FLuc ctr=77*
CC(C)n1cnc2c(Nc3cccc(F)c3)nc(NCCO)nc21	-13	-14	-37	-8	62*	-7	58*	Full FLuc ctr=82*
COC(=O)c1ccc(C2C(C#N)=C(N)Oc3cc(N)ccc32)cc1 (stereo unspecified)	1	7	18	-2	16	-3	.
